Experimental data as given in the supplement of paper PMC10849652.
The full data set covers some 8,800 targets. This sample favours those with a hit. About 0.5% of all pairs of compound and target were hits.

These targets were tested with Cc1ncc(-c2ccnc(Nc3ccc(S(C)(=O)=O)cc3)n2)n1C(C)C (assay: log2 fold change, soluble protein after heating vs DMSO (PISA); higher = thermal stabilisation; K562 lysate, 10 uM; active = over 0.2 and 3.5 SD of the protein, either way, in both replicates (recomputed)).
Method in brief: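 Following dounce homogenisation of K562 pellets in PBS pH 7.4 with 1 mM MgCl2, crude extract at 1 mg/mL protein was incubated for 30 min with 10 μM compound. Aliquots were then heated for 3 min over 48°C-58°C and pooled, NP-40 was added to 0.5% at 4°C, and soluble protein was recovered as the supernatant at 21,000xg for 90 min. Channel-sum-equalised TMTpro 16plex LC-MS/MS quantified this protein. Each value, from duplicates, is a log-two fold change in thermal stability relative to solvent controls.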

UniProt Q08380, sequence (Q08380 whole entry, looked up): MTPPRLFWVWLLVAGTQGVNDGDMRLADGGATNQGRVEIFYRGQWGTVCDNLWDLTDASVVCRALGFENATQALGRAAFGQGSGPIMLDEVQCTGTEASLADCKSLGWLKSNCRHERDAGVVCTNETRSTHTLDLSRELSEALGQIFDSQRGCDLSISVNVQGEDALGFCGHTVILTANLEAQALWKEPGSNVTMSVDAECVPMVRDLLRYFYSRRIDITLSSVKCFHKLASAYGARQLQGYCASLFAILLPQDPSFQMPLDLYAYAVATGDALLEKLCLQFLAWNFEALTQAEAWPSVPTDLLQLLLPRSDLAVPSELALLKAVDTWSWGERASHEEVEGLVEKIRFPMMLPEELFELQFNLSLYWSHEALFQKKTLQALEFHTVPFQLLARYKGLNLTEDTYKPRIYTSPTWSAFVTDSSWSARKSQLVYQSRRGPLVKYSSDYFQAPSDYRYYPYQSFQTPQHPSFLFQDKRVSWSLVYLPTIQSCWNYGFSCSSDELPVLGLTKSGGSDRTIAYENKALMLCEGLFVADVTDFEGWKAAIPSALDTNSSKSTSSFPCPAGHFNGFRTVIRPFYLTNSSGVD
UniProt Q9HD34, sequence (Q9HD34 whole entry, looked up): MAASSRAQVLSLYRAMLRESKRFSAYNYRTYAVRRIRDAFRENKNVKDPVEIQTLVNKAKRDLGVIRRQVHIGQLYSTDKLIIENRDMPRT
UniProt P49917, sequence (P49917 whole entry, looked up): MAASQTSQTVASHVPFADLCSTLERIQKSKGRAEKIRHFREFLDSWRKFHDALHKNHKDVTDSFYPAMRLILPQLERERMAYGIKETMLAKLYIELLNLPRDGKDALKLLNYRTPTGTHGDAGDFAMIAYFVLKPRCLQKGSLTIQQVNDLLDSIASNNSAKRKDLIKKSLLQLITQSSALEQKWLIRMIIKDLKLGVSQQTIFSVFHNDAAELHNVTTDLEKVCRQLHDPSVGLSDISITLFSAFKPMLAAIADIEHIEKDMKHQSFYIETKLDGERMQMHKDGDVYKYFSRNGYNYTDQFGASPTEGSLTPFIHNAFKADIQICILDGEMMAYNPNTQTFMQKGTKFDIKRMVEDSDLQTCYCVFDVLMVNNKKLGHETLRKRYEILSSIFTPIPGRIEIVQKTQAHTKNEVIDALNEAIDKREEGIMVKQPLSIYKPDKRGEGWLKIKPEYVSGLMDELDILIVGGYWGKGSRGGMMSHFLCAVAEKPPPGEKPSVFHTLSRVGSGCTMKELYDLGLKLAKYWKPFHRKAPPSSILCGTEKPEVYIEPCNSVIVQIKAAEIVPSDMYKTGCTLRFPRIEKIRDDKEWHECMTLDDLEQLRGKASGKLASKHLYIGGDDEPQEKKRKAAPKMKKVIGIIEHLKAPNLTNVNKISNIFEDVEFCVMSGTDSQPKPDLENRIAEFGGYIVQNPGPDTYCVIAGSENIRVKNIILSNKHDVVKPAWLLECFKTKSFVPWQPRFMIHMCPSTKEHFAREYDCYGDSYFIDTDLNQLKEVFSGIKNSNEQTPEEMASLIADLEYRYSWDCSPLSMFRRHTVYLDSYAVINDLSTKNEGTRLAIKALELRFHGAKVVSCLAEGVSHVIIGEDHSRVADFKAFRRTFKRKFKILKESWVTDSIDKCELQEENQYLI
UniProt O14733, sequence (O14733 whole entry, looked up): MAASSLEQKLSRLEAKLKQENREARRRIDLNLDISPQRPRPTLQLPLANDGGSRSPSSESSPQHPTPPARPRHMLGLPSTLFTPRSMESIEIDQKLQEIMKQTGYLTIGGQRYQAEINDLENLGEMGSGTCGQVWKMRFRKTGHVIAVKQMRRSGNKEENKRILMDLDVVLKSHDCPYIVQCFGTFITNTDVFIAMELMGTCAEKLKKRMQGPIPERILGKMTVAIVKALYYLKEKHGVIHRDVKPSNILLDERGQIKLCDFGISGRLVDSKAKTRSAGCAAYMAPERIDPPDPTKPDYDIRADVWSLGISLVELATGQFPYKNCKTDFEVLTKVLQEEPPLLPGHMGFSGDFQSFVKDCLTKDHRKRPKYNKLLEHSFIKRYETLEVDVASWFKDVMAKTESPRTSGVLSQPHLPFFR
UniProt Q9NX58, sequence (Q9NX58 whole entry, looked up): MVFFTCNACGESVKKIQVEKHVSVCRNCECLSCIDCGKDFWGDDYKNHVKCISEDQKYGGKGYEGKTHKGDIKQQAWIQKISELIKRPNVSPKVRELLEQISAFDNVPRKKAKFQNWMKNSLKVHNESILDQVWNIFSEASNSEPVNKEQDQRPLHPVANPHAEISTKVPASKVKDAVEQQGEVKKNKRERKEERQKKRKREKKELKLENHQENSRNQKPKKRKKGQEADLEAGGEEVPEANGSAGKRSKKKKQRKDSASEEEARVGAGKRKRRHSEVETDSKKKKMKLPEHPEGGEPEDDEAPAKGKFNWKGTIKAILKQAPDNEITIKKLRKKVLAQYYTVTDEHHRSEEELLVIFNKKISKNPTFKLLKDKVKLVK
UniProt Q16644, sequence (Q16644 whole entry, looked up): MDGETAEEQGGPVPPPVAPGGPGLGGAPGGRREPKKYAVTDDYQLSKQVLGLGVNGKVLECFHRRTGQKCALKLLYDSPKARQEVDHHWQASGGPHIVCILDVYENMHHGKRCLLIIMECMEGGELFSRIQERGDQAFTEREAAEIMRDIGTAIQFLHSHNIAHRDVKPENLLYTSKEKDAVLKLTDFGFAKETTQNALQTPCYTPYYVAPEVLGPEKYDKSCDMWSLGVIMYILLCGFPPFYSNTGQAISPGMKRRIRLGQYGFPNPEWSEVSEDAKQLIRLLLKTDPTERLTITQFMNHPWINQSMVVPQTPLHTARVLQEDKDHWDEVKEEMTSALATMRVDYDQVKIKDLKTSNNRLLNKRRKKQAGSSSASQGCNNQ
UniProt Q9H089, sequence (Q9H089 whole entry, looked up): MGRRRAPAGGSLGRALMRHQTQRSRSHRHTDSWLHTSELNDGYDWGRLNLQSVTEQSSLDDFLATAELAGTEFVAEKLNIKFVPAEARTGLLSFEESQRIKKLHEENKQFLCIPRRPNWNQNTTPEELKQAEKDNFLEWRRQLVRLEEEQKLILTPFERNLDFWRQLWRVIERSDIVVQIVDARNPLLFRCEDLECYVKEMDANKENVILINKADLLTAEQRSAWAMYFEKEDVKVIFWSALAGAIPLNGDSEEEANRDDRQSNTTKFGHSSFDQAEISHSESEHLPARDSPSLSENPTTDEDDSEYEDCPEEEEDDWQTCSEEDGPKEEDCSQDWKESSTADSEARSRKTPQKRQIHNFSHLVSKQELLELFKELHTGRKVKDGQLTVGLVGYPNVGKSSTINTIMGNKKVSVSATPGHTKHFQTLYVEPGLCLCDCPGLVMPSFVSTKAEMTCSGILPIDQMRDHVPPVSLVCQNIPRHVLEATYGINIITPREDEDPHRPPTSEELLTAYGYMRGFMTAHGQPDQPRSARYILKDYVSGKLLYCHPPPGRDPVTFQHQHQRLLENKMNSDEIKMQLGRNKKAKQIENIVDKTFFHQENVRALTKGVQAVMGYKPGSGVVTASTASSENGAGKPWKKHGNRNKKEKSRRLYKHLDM
UniProt Q96G25, sequence (Q96G25 whole entry, looked up): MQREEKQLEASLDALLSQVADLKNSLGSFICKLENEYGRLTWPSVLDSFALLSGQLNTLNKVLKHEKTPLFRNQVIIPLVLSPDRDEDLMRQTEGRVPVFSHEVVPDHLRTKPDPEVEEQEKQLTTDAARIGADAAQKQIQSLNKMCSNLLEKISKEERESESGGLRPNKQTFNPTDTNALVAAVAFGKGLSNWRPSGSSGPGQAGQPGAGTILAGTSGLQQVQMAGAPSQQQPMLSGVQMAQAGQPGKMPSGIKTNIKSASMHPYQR
UniProt Q8WV92, sequence (Q8WV92 whole entry, looked up): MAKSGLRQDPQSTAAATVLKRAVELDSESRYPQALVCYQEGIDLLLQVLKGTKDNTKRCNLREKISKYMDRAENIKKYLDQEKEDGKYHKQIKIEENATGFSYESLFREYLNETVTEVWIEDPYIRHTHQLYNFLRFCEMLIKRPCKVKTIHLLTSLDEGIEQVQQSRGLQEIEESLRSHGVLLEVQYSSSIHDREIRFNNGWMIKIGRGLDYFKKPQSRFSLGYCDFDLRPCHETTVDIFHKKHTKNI
UniProt Q7Z3D4, sequence (Q7Z3D4 whole entry, looked up): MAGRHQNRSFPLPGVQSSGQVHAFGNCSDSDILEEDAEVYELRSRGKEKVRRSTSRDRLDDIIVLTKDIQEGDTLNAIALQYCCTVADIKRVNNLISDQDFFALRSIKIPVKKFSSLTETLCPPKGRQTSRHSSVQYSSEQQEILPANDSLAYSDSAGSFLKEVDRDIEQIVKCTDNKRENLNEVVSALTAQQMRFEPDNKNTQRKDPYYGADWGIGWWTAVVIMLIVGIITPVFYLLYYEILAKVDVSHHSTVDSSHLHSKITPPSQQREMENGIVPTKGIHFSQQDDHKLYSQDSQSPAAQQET
UniProt O95297, sequence (O95297 whole entry, looked up): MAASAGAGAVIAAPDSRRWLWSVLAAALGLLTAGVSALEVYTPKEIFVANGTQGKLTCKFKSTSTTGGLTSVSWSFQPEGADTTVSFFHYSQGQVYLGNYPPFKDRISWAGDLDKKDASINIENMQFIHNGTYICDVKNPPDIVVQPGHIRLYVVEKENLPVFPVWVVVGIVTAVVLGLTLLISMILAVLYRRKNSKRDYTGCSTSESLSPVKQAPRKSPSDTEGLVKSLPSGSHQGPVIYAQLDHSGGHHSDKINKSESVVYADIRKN
UniProt Q9BV79, sequence (Q9BV79 whole entry, looked up): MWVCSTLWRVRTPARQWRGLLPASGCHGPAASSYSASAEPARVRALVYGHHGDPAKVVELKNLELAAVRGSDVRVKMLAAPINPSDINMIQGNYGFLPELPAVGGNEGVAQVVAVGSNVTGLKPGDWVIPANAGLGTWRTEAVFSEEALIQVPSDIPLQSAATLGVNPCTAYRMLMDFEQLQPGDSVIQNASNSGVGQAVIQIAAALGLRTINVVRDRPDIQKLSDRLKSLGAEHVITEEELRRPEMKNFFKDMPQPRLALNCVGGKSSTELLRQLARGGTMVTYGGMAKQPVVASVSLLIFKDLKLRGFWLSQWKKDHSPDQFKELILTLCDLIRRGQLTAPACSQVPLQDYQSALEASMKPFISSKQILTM

log2 fold change, inactive:
MITD1 (UniProt Q8WV92) -0.09, LYRM4 (UniProt Q9HD34) 0.052, LSG1 (UniProt Q9H089) 0.026, MED8 isoform 2 (UniProt Q96G25) -0.007, LARP4B (UniProt Q92615) -0.02, MPDZ (UniProt O75970) -0.059, LGALS3BP (UniProt Q08380) -0.043, MCMBP (UniProt Q9BTE3) -0.028, MIPEP (UniProt Q99797) -0.008, MED17 (UniProt Q9NVC6) -0.116, MLH1 (UniProt P40692) 0.03, LIG4 (UniProt P49917) -0.008, MPZL1 (UniProt O95297) -0.014, MAPK9 (UniProt P45984) 0.174, MAP2K7 isoform 4 (UniProt O14733) 0, MFF isoform 2 (UniProt Q9GZY8) 0.008, LYAR (UniProt Q9NX58) 0.005, MECR (UniProt Q9BV79) -0.004, MAPKAPK3 (UniProt Q16644) -0.058, MAP3K4 (UniProt Q9Y6R4) 0.095, MAST4 (UniProt O15021) 0.08, MINDY1 isoform 3 (UniProt Q8N5J2) 0.271, LYSMD3 (UniProt Q7Z3D4) 0.171
